The list is not random: actives were taken first. Their share in the collection is about 21%.
DT40 TDP1 no CPT: qHTS for Inhibitors of human tyrosyl-DNA phosphodiesterase 1 (TDP1): qHTS in cells in absence of CPT | AID 686978, 2013 | DT40 Tdp1-/- hTDP1 cells, no CPT, ATP luminescence, 48 h | 15% of 420,000 active | Potency, µM (doses to about 46.2 µM), for the others: top-dose activity change, negative = growth inhibition, hits mostly inhibitors; further: potency means the concentration at half of the fitted maximal effect; nearly all actives have a fitted effect of over 55% in size
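Chicken DT40 Tdp1-/- cells stably complemented with human TDP1 were seeded at 400 cells/well with DMSO in place of 20 nM camptothecin. After compound pinning, cells grew at least 48 hr at 37 °C; viability read by CellTiter-Glo luminescence.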
RORg inh: blocks mouse ROR gamma transcriptional activity | P51450 | Drosophila S2 Gal4-RORgamma UAS-luciferase reporter, 20 h | Potency, µM (top dose mostly 53.6 µM), without a hit: at the highest dose activity change, negative = inhibition, actives largely listed as inhibitors | 5.4% of 310,000 active; further: potency means the concentration at half of the fitted maximal effect; nearly all actives have a fitted effect of over 60% in size
Target sequence (P51450 whole entry, looked up, the tested form may be a part): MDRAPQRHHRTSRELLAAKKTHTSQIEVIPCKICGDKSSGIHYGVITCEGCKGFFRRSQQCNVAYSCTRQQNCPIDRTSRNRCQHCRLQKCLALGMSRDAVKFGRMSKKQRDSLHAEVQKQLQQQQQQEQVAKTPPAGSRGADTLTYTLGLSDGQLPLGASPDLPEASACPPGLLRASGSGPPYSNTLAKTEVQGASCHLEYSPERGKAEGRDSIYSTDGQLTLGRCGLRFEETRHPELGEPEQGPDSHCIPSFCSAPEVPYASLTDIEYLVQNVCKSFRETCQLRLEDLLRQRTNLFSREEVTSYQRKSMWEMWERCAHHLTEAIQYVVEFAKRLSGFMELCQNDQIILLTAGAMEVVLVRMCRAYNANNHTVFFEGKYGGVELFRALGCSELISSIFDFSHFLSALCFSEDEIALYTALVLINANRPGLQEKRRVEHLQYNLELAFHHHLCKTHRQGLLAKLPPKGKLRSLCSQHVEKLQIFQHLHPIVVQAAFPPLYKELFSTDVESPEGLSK
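Schneider cells (Drosophila), stable Gal4 DBD–ROR gamma + UAS-luc; 1 hr cmpd preincubation; Cu2+ induction 700 uM final; 20 hr ambient; luminescence.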
IL1B secr inh: inhibitors of inflammasome signaling (IL-1 beta secretion); THP-1 LPS/ATP IL-1B secretion, AlphaLISA, 16 h; hits give low values; activity change, % at 57.5 µM; 4.7% of 360,000 active; AID 743279; in the data active means activity change below about -50%; inconclusive means mostly about -30% to -49%
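THP-1 cells pretreated 1 hr with compounds (up to 57.5 uM final), then stimulated with LPS (250 ng/mL final) plus ATP (1.25 mM final); secreted IL-1B measured by AlphaLISA after 16 hr, decreased signal indicating inhibition.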
VP16 counter: counter-screen for ROR gamma inhibitors: Gal4-VP16 reporter | Drosophila S2 Gal4-VP16 UAS-luciferase, luminescence, 20 h | Potency, µM (doses to about 53.6 µM), for the others: at the top dose activity, negative = inhibition, most hits filed as inhibitors | 3.5% of 310,000 active;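 further: Gal4-VP16 expression switched on by copper sulfate through the metallothionein promoter; potency means the concentration at half of the fitted maximal effect; nearly all actives have a fitted effect of over 50% in size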
TDP1 cell CPT: DT40-hTDP1 cell growth loss with CPT; 12% of 420,000 active; chicken DT40 Tdp1-/-;hTDP1 cells + 20 nM CPT, ATP luminescence, 48 h; Potency, µM (titrated, usually from 46.2 µM), without a hit: top-dose activity change, negative = growth inhibition, most hits filed as inhibitors; further: potency means the concentration at half of the fitted maximal effect; nearly all actives have a fitted effect of over 55% in size
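Chicken DT40 Tdp1-/- cells complemented with human TDP1, 400 cells/well, exposed to compounds plus 20 nM camptothecin for at least 48 h at 37 C; viability read as ATP content by CellTiter-Glo luminescence.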
ELG1 DNA repair: inhibitors of ELG1-dependent DNA repair in HEK293T cells; HEK293T ELG1-luciferase reporter, luminescence, 16 h; DNA damage induced by 5-fluorouridine; Potency, µM (series often up to 46.1 µM), for inactives: at the top dose activity change, negative = inhibition, hits mostly inhibitors; AID 504467; 2.3% of 330,000 active; further: potency means the concentration at half of the fitted maximal effect; nearly all actives have a fitted effect of over 55% in size
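Luminescence from the luciferase reporter, measured 30 min after ONE-Glo reagent at room temperature, was the read-out. Beforehand, 2,000 cells per well were exposed for 16 hr at 37 °C to 5-fluorouridine together with compound or vehicle.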
* hit, by the source's call; [ ] = another dose, or the depositor's remark. Unless noted, the call rests on the fitted dose curve; in most records, active means well fitted curve in the direction sought with a large enough effect; inconclusive means small, poorly fitted or top-dose-only effect, or another doubt; inactive means no such curve, though single readings can be large; an effect the other way counts as inactive or inconclusive. On the % scale 0 is the no-effect control and ±100 the full control effect.

CC(C)CC(=O)Nc1ccc(C(=O)COC(=O)Cc2n[nH]c(=O)c3ccccc23)cc1 was read as DT40 TDP1 no CPT 16%, IL1B secr inh 14, TDP1 cell CPT -1% and ELG1 DNA repair 4%.
N=NC(=O)c1ccccc1Nc1c(O)[nH]c2ccccc12 was read as DT40 TDP1 no CPT inconclusive, IL1B secr inh -1 and TDP1 cell CPT 21µM*.
For C=CCCC the results were RORg inh 6% and VP16 counter -2%.
`O=C(Nc1cc(S(=O)(=O)N2CCCCCC2)ccc1OCC(F)(F)F)c1cnccn1` gave DT40 TDP1 no CPT inconclusive, IL1B secr inh 33, TDP1 cell CPT inconclusive and ELG1 DNA repair inconclusive.
For CCOc1ccc(Nc2nc(Nc3ccc(O)cc3)nc(C)c2[N+](=O)[O-])cc1 the results were DT40 TDP1 no CPT inconclusive, RORg inh 27%, IL1B secr inh 26, VP16 counter 0%, TDP1 cell CPT -20% and ELG1 DNA repair 14%.
`COc1ccc(O)c(CN2CCC3(CCC(CNC(=O)C4CCCO4)O3)CC2)c1` (stereo not drawn) gave DT40 TDP1 no CPT -1% and TDP1 cell CPT 0%[9.04 µM].
Cn1c2ccccc2c(=O)c2ccc(F)cc21 was read as DT40 TDP1 no CPT inconclusive, RORg inh -22%, IL1B secr inh -51*, VP16 counter -3%, TDP1 cell CPT inconclusive and ELG1 DNA repair 24%.
Screening CCOc1ccc2c(c1)-c1c(ssc1=S)C(C)(C)N2 returned DT40 TDP1 no CPT 18µM*, RORg inh -20%, IL1B secr inh -17, VP16 counter -9%, TDP1 cell CPT inconclusive and ELG1 DNA repair 0%.
Screening CCOc1ccccc1NC(=S)N1CCN(c2ccccc2F)CC1 returned DT40 TDP1 no CPT 21µM*, RORg inh inconclusive, IL1B secr inh -8, VP16 counter 14µM*, TDP1 cell CPT inconclusive and ELG1 DNA repair 0%.
For CC(NS(=O)(=O)c1cn(C)c(=O)n(C)c1=O)c1ccccc1 (stereo not drawn) the results were DT40 TDP1 no CPT 0%, RORg inh -1%, IL1B secr inh 6, VP16 counter -8%, TDP1 cell CPT -1% and ELG1 DNA repair -2%.
For CCOc1ccc(CCNC(=O)Cn2nnc(-c3ccc(C(F)(F)F)cc3)n2)cc1OCC the results were DT40 TDP1 no CPT inconclusive and TDP1 cell CPT -19%.
`O=C(c1c(F)cccc1F)N(Cc1cccs1)C1CCCC1` gave DT40 TDP1 no CPT 9.2µM*, RORg inh -21%, IL1B secr inh -9, VP16 counter 1%, TDP1 cell CPT 12µM* and ELG1 DNA repair inconclusive.
`NC(=O)c1nsc(C(=O)N(c2cccc(F)c2)C(C(=O)NCC2CCCO2)c2c[nH]c3ccccc23)c1N` (stereo not drawn) gave DT40 TDP1 no CPT -11%, RORg inh 8%, IL1B secr inh -68*, VP16 counter 0%, TDP1 cell CPT 4% and ELG1 DNA repair -7%.
Screening C=CCOc1cccn2c(N(C)C(=O)c3ccncc3)c(CC)nc12 returned DT40 TDP1 no CPT -12%, IL1B secr inh 119 and TDP1 cell CPT 4%.
Screening CC(C)C(NC(=O)CN(c1ccc2c(c1)OCCO2)S(=O)(=O)c1ccccc1)C(C)C returned DT40 TDP1 no CPT -27%, IL1B secr inh -22 and TDP1 cell CPT -5%.
For CCN(CC)CCNC(=O)c1ccc(NC(=O)c2cc(S(=O)(=O)N3CCCCC3)ccc2N2CCOCC2)cc1 the results were DT40 TDP1 no CPT -16%, IL1B secr inh 14 and TDP1 cell CPT -17%.
Screening COC(=O)c1c(NC(=O)c2ccc(S(=O)(=O)N(C)C3CCCCC3)cc2)sc2c1CCN(C)C2 returned DT40 TDP1 no CPT -106% and TDP1 cell CPT -105%.
`CCOc1ccc(Cn2c(CNS(=O)(=O)c3cccs3)nc3cccnc32)cc1` gave DT40 TDP1 no CPT 23µM* and TDP1 cell CPT inconclusive.
O=S(=O)(c1cccc(Br)c1)N1CCN(c2ccnc3cc(Cl)ccc23)CC1 was read as DT40 TDP1 no CPT 21µM*, RORg inh 39%, IL1B secr inh inactive, VP16 counter inconclusive, TDP1 cell CPT inconclusive and ELG1 DNA repair -25%.
Screening COc1cc(O)c(C(CCN2CCN(c3ccccc3)CC2)c2ccc(N(C)C)cc2)c(OC)c1 (stereo not drawn) returned DT40 TDP1 no CPT 21µM*, RORg inh -29%, IL1B secr inh inconclusive, VP16 counter -18%, TDP1 cell CPT 13µM* and ELG1 DNA repair 2%.
`Cc1cc(Br)cn2c(CC(C)(C)C)c(C3CCCCC3)nc12` gave DT40 TDP1 no CPT inconclusive, IL1B secr inh 25 and TDP1 cell CPT inconclusive.
Screening COCCn1c(SCC(=O)NNC(=O)Cc2ccccc2)nc2ccccc2c1=O returned DT40 TDP1 no CPT -25%, RORg inh 6%, IL1B secr inh -3, VP16 counter 0%, TDP1 cell CPT 7% and ELG1 DNA repair -1%.
For COc1cc(/C=N/NC(=O)CCn2cnc(-c3ccccc3)c2-c2ccccc2)ccc1O the results were DT40 TDP1 no CPT 18µM*, RORg inh inconclusive, IL1B secr inh -14, VP16 counter inconclusive, TDP1 cell CPT inconclusive and ELG1 DNA repair inconclusive.
For CC(C)c1ccc(-n2nnnc2SCC(=O)NC2CC2)cc1 the results were DT40 TDP1 no CPT inconclusive, IL1B secr inh -7, TDP1 cell CPT inconclusive and ELG1 DNA repair 6%.
Screening O=C(NCC(=O)N(c1ccc(Cl)cc1)C(C(=O)NC1CCCC1)c1ccncc1)c1ccco1 (stereo not drawn) returned DT40 TDP1 no CPT -1%, RORg inh -10%, IL1B secr inh -8, VP16 counter 3%, TDP1 cell CPT 23% and ELG1 DNA repair 3%.

Assay outcomes: PubChem BioAssay, National Center for Advancing Translational Sciences (NCATS)
